About 2,000 (36%) of roughly 5,500 compounds were called active. Not shown: some 18% with an inconclusive outcome. Cut-off read from the data, not from the text of the source: active = normalized growth mostly below about 0.91 (no sharp cut-off); inconclusive = no clear call, values can overlap the other calls; inactive = mostly above about 0.92. The list shows a part of the results.
Test: chemical genetic growth profiling, strain panel (AID 1159580);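 note: tested at 20 µM; growth read once vehicle control cultures reached saturation at 30 °C; 1 = growth at the plate median or of vehicle wells; lower values mean less growth of the strain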
Details: growth OD

Measured: normalized growth

O=C(O)c1nc2cc(Cl)c(Cl)cc2[nH]c1=O
inactive: S. cerevisiae deletion strains, locus YJR075W, strain HOC1, active compounds read low 1.07 | S. cerevisiae deletion strains, locus YKL009W, strain mrt4, active compounds read low 0.949 | S. cerevisiae deletion strains, locus YKL068W, active compounds read low 0.981 | S. cerevisiae deletion strains, locus YKL085W, strain MDH1 (second series), active compounds read low 1.02 | S. cerevisiae deletion strains, locus YKL085W, strain MDH1, active compounds read low 1.02 | S. cerevisiae deletion strains, locus YKL160W, strain elf1, active compounds read low 0.996 | S. cerevisiae deletion strains, locus YKL190W, strain CNB1, active compounds read low 0.996 | S. cerevisiae deletion strains, locus YKR001C, strain vps1, active compounds read low 0.983 | S. cerevisiae deletion strains, locus YKR026C, strain gcn3, active compounds read low 1.02 | S. cerevisiae deletion strains, locus YKR091W, strain srl3, active compounds read low 1.01 | S. cerevisiae deletion strains, locus YLL001W, strain dnm1, active compounds read low 1.01 | S. cerevisiae deletion strains, locus YLL026W, active compounds read low 1.01 | S. cerevisiae deletion strains, locus YLL041C, strain sdh2, active compounds read low 1.01 | S. cerevisiae deletion strains, locus YLR027C, strain aat2, active compounds read low 1.01 | S. cerevisiae deletion strains, locus YLR039C, strain RIC1, active compounds read low 1.01 | S. cerevisiae deletion strains, locus YLR058C, strain SHM2, active compounds read low 1 | S. cerevisiae deletion strains, locus YLR102C, strain apc9, active compounds read low 0.987 | S. cerevisiae deletion strains, locus YLR113W, strain HOG1, active compounds read low 0.987 | S. cerevisiae deletion strains, locus YLR221C, strain rsa3, active compounds read low 1 | S. cerevisiae deletion strains, locus YLR258W, strain gsy2, active compounds read low 1.02 | S. cerevisiae deletion strains, locus YLR262C, strain YPT6 (second series), active compounds read low 1.02 | S. cerevisiae deletion strains, locus YLR262C, strain YPT6, active compounds read low 0.981 | S. cerevisiae deletion strains, locus YLR268W, strain sec22, active compounds read low 1 | S. cerevisiae deletion strains, locus YLR320W, strain mms22, active compounds read low 1.02 | S. cerevisiae deletion strains, locus YLR330W, strain CHS5, active compounds read low 0.994 | S. cerevisiae deletion strains, locus YLR342W, strain FKS1 (second series), active compounds read low 1.02 | S. cerevisiae deletion strains, locus YLR342W, strain FKS1, active compounds read low 1.03 | S. cerevisiae deletion strains, locus YLR357W, strain rsc2, active compounds read low 1.01 | S. cerevisiae deletion strains, locus YLR370C, strain arc18, active compounds read low 1.03 | S. cerevisiae deletion strains, locus YLR371W, strain rom2, active compounds read low 0.968 | S. cerevisiae deletion strains, locus YLR384C, strain iki3, active compounds read low 1 | S. cerevisiae deletion strains, locus YLR418C, strain cdc73, active compounds read low 1.05 | S. cerevisiae deletion strains, locus YML016C, strain PPZ1, active compounds read low 0.995 | S. cerevisiae deletion strains, locus YML032C, strain rad52, active compounds read low 0.977 | S. cerevisiae deletion strains, locus YML120C, strain ndi1, active compounds read low 1 | S. cerevisiae deletion strains, locus YML124C, strain tub3, active compounds read low 0.993 | S. cerevisiae deletion strains, locus YMR058W, strain fet3, active compounds read low 1.02 | S. cerevisiae deletion strains, locus YMR078C, strain ctf18, active compounds read low 0.99 | S. cerevisiae deletion strains, locus YMR125W, strain sto1, active compounds read low 1.02 | S. cerevisiae deletion strains, locus YMR129W, active compounds read low 1 | S. cerevisiae deletion strains, locus YMR205C, strain PFK2, active compounds read low 1.04 | S. cerevisiae deletion strains, locus YMR223W, strain ubp8, active compounds read low 0.996 | S. cerevisiae deletion strains, locus YMR231W, strain pep5, active compounds read low 1.02 | S. cerevisiae deletion strains, locus YMR263W, strain SAP30, active compounds read low 1.02 | S. cerevisiae deletion strains, locus YMR307W, strain GAS1, active compounds read low 1.04 | S. cerevisiae deletion strains, locus YNL067W, strain RPL9B, active compounds read low 0.948 | S. cerevisiae deletion strains, locus YNL071W, strain lat1, active compounds read low 1.01 | S. cerevisiae deletion strains, locus YNL128W, strain TEP1, active compounds read low 1.04 | S. cerevisiae deletion strains, locus YNL153C, strain GIM3, active compounds read low 1.03 | S. cerevisiae deletion strains, locus YNL183C, strain NPR1, active compounds read low 0.933 | S. cerevisiae deletion strains, locus YNL209W, strain ssb2, active compounds read low 1.01 | S. cerevisiae deletion strains, locus YNL233W, strain BNI4, active compounds read low 1.03 | S. cerevisiae deletion strains, locus YNL248C, strain rpa49, active compounds read low 0.984 | S. cerevisiae deletion strains, locus YNL250W, strain rad50, active compounds read low 0.988 | S. cerevisiae deletion strains, locus YNL271C, strain bni1, active compounds read low 0.991 | S. cerevisiae deletion strains, locus YNL298W, strain CLA4, active compounds read low 0.993 | S. cerevisiae deletion strains, locus YNL307C, strain MCK1, active compounds read low 1.01 | S. cerevisiae deletion strains, locus YNL322C, strain KRE1 (second series), active compounds read low 1.01 | S. cerevisiae deletion strains, locus YNL322C, strain KRE1, active compounds read low 0.998 | S. cerevisiae deletion strains, locus YNR049C, strain mso1, active compounds read low 1.01 | S. cerevisiae deletion strains, locus YNR052C, strain pop2, active compounds read low 0.982 | S. cerevisiae deletion strains, locus YOL006C, strain TOP1, active compounds read low 1.09 | S. cerevisiae deletion strains, locus YOL012C, strain htz1 0.84 | S. cerevisiae deletion strains, locus YOL147C, strain pex11, active compounds read low 0.998 | S. cerevisiae deletion strains, locus YOR001W, strain rrp6, active compounds read low 0.994 | S. cerevisiae deletion strains, locus YOR061W, strain CKA2, active compounds read low 1 | S. cerevisiae deletion strains, locus YOR069W, strain VPS5, active compounds read low 0.997 | S. cerevisiae deletion strains, locus YOR070C, strain gyp1, active compounds read low 1.01 | S. cerevisiae deletion strains, locus YOR080W, strain dia2, active compounds read low 1.02 | S. cerevisiae deletion strains, locus YOR083W, strain WHI5, active compounds read low 0.981 | S. cerevisiae deletion strains, locus YOR106W, strain vam3, active compounds read low 0.994 | S. cerevisiae deletion strains, locus YOR136W, strain idh2, active compounds read low 0.992 | S. cerevisiae deletion strains, locus YOR144C, strain elg1, active compounds read low 0.993 | S. cerevisiae deletion strains, locus YOR184W, strain ser1, active compounds read low 0.988 | S. cerevisiae deletion strains, locus YOR231W, strain MKK1, active compounds read low 1.01 | S. cerevisiae deletion strains, locus YOR265W, strain rbl2, active compounds read low 0.999 | S. cerevisiae deletion strains, locus YOR270C, strain vph1, active compounds read low 1.05 | S. cerevisiae deletion strains, locus YOR290C, strain snf2, active compounds read low 1 | S. cerevisiae deletion strains, locus YOR316C, strain cot1, active compounds read low 0.987 | S. cerevisiae deletion strains, locus YPL051W, strain arl3, active compounds read low 0.989 | S. cerevisiae deletion strains, locus YPL055C, strain LGE1, active compounds read low 0.981 | S. cerevisiae deletion strains, locus YPL078C, strain atp4, active compounds read low 1 | S. cerevisiae deletion strains, locus YPL106C, strain sse1, active compounds read low 1.02 | S. cerevisiae deletion strains, locus YPL240C, strain hsp82, active compounds read low 1 | S. cerevisiae deletion strains, locus YPL241C, strain CIN2, active compounds read low 0.992 | S. cerevisiae deletion strains, locus YPL256C, strain CLN2, active compounds read low 0.994 | S. cerevisiae deletion strains, locus YPR119W, strain clb2, active compounds read low 0.996 | S. cerevisiae deletion strains, locus YPR141C, strain kar3, active compounds read low 0.99 | S. cerevisiae deletion strains, locus YPR163C, strain tif3, active compounds read low 0.992 | S. cerevisiae deletion strains, locus YPR167C, strain met16, active compounds read low 0.996 | S. cerevisiae deletion strains, strain wtn01, active compounds read low 1.01 | S. cerevisiae strains, strain wild type, active compounds read low 1.01
